# Measurements published in the supplement of paper PMC12636033.
# ± gives the standard deviation of the averaged measurements. Over roughly 33,000 sequences, “E-score (rank enrichment, -0.5 to 0.5)” has its median near -0.0068; the highest 2% begin near 0.24. Only a selection was taken, and the highest values are over-represented in it overall.
# System: muMax20 (Max(13-93) K31hArg/K57hArg, M65Nle)
# Experiment: PBM 8-mer E-score (E-score (rank enrichment, -0.5 to 0.5)); higher = stronger preferential binding
# Protocol: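 Protein binding microarray (universal PBM chip covering all 10-mers in fixed probe flanks) with chemically synthesized human Max(13-93) bHLH-LZ analogs (not full-length Max) bearing noncanonical residues (hArg, Tha, Aib, Nle at 65) and aromatic Cys staples. Read-out per 8-mer (and its reverse complement): E-score (rank-based enrichment, -0.5 to 0.5) and Z-score of median probe intensity.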
row,Sequence,PBM 8-mer E-score
1,AATGGTAA,0.27 ± 0.071
2,GACTCCGA,-0.155 ± 0.046
3,CTAGGTGA,0.108 ± 0.032
4,TAATATTA,0.337 ± 0.011
5,CAACTAAG,0.0637 ± 0.092
6,AACCTGAA,0.0509 ± 0.081
7,AACATGTA,0.256 ± 0.028
8,CTATTACA,0.171 ± 0.028
9,CGGCGCGC,0.00798 ± 0.069
10,TCAAGGGA,-0.065 ± 0.048
11,AATCAGCA,0.0143 ± 0.044
12,ATATATGG,0.258 ± 0.028
13,CTGGGAGC,-0.247 ± 0.043
14,CATGTGTC,0.117 ± 0.14
15,AACGTGAA,0.0196 ± 0.026
16,ATACTTCA,0.0693 ± 0.032
17,AACGTTGA,0.212 ± 0.038
18,ATCTACTC,-0.0945 ± 0.036
19,GAATGTAA,0.0967 ± 0.041

row,Sequence,PBM 8-mer E-score
1,ACGGTGTG,-0.143 ± 0.056
2,ACGTGTTG,0.299 ± 0.081
3,CTATTTAA,0.0343 ± 0.057
4,ACCTATCA,0.0576 ± 0.061
5,AGAAAGAT,0.061 ± 0.093
6,ATAACGTC,0.121 ± 0.0034
7,GGTATACA,0.109 ± 0.022
8,AAGCGTCC,-0.0322 ± 0.057
9,CGAGTTTC,0.112 ± 0.043
10,GTGGTAAC,0.102 ± 0.049
11,GGGCGGAC,-0.19 ± 0.067
12,ACATCACA,0.221 ± 0.009
13,TGGTTACA,0.0957 ± 0.036
14,AATTAACA,0.244 ± 0.008
15,ATATGGGG,0.0664 ± 0.016
16,GCGTTTGA,-0.0646 ± 0.018
17,CAATCACC,0.139 ± 0.013
18,GTTCTTGA,0.0649 ± 0.045
19,GATAATCA,0.311 ± 0.07

row,Sequence,PBM 8-mer E-score
1,CCTCCACG,-0.0554 ± 0.048
2,AGGCGACA,-0.105 ± 0.11
3,AGTAATAA,0.271 ± 0.0094
4,ATAAGGAT,0.246 ± 0.039
5,GATACATA,0.204 ± 0.044
6,CGCTTCAC,-0.106 ± 0.011
7,CCCGTGAG,-0.289 ± 0.015
8,TCACGTAA,0.0827 ± 0.0065
9,ACCGGAGC,-0.286 ± 0.0054
10,GATAGTAA,0.0883 ± 0.11
11,AAACAAAA,0.211 ± 0.061
12,AGTATAGC,-0.0321 ± 0.19
13,AATATTCC,0.149 ± 0.012
14,CCCACGCA,-0.043 ± 0.11
15,CAAGCTCG,-0.109 ± 0.086
16,ACTGTATA,0.255 ± 0.011
17,TAGGTTCA,-0.12 ± 0.087
18,ACGCTGAA,-0.171 ± 0.049
